# Reference: paper PMC4336329 (PLoS ONE, 2015)
# Out of some 310,000 compounds screened, about 14,000 (4.5%) showed an effect of 50% or more. The effect is printed as a negative number. The sample as a whole holds a higher share of strong results than the screen did.
# Target: human ether-à-go-go-related gene (hERG) potassium channel (human, UniProt Q12809)
# Assay: primary screen, population patch clamp on CHO cells stably expressing hERG; higher = less effect of the substance
# 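Further: peak tail current of the secondary pulse compared with the same well before compound.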
# Chain of human ether-à-go-go-related gene (hERG) potassium channel (Q12809 whole entry, looked up): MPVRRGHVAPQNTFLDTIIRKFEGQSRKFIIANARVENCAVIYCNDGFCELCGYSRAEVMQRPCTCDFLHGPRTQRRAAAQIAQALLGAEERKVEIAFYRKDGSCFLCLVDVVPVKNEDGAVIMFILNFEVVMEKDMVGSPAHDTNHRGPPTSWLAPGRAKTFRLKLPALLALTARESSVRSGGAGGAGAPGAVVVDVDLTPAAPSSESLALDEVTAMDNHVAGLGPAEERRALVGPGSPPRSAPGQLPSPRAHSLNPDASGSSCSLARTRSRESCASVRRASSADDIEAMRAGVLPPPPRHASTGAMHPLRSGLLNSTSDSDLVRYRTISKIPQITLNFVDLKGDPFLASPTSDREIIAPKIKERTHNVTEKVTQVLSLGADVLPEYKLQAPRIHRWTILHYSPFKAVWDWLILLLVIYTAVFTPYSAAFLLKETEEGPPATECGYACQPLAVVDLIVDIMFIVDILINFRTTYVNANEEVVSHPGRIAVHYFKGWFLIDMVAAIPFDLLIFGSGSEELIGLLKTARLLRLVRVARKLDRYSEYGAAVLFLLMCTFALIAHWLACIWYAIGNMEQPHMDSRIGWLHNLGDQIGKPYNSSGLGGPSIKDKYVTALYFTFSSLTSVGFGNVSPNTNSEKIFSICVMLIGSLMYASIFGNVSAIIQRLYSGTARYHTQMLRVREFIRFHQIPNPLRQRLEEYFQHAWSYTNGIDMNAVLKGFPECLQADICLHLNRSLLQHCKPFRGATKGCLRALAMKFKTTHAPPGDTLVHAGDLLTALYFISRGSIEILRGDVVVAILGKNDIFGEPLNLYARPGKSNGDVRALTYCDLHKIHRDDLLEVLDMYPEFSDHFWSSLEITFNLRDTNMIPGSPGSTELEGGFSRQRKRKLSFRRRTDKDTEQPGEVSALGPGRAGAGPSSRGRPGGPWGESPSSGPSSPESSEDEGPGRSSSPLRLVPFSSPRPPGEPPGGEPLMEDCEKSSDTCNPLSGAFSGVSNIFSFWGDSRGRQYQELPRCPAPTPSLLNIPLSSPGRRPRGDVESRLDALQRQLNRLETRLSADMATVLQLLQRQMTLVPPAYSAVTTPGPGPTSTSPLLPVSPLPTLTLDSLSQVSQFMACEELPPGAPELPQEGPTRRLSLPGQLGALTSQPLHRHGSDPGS
row,Structure (SMILES),"hERG current change (%, negative = inhibition) at 10uM [%]"
1,COc1ccc(CN(C)CC2CCCN(CCc3ccc(Cl)cc3)C2)cc1OC (stereo not drawn),-88.5
2,CC(NC(=O)C(C(=O)c1cccc([N+](=O)[O-])c1)n1cc(Cl)ccc1=O)c1ccccc1 (stereo not drawn),-15
3,N#C/C(=C\c1cn(-c2ccccc2)nc1-c1cccnc1)c1nnc2n1CCCCC2,-63.2
4,CN(C)CCN(Cc1ccccc1)S(=O)(=O)c1ccc(-c2ccc(=O)[nH]n2)s1,-67.4
5,Cc1ccc(S(=O)(=O)N2CCC(N3CCCCCC3)CC2)cc1,-23.2
6,CCCN1C(=O)c2ccccc2NC1c1ccc(Cl)c(Cl)c1 (stereo not drawn),6.85
7,COc1cc(OC)cc(OC(=O)C2CCN(C(=O)c3ccc(Cl)cc3)CC2)c1,-33.9
8,c1ccc(Cn2nnc3cnccc32)cc1,2.3
9,Cc1ccc(C(=O)OCC(=O)Nc2cc(C(C)(C)C)nn2-c2ccccc2)c(O)c1,-8.07
10,COc1ccc(CCNc2cc(-c3ccccc3)nc3ncnn23)cc1,-2.18
11,CCc1nc2ccc(C(=O)NCCc3ccc(OC)c(OC)c3)cc2nc1CC,-0.0865
12,CC1(O)N(Cc2ccccc2)C(=O)OC12CCCCC2 (stereo not drawn),9.89
13,Cc1ccc(C(=O)Oc2coc(CSc3nnc(NC(=O)C4CC4)s3)cc2=O)cc1,16.6
14,CCOC(=O)c1cnc2ccc(Br)cc2c1NCCO,-9.88
15,COc1ccc(OCC(=O)N2CCC(n3nccc3NC(=O)C3CC3)CC2)cc1,1.44
16,CC(C)(C)OC(=O)NCc1n[nH]c(=S)n1C1CC1,14.5
17,O=C1NC(=Nc2ccccc2)S/C1=C/c1cccnc1,15.9
18,CCc1cc(=O)oc2c(C)c(OCC(=O)NCCCN3CCOCC3)ccc12,-31.8
19,COCCn1c(SCC(=O)Nc2ccccc2OC)nc2ccccc21,-25.4
20,CCOC(=O)N1CC(=O)Nc2ccc(Br)cc2C1c1ccccc1 (stereo not drawn),-24.4
21,C=C(Cl)COc1ccc2c(CCCC)cc(=O)oc2c1,-24.9
22,CN(C)S(=O)(=O)c1ccc(C(=O)OCc2ccc([N+](=O)[O-])cc2)cc1,17.6
23,CC(=O)Nc1ccc(N2CCN(c3ccc(C(F)(F)F)cn3)CC2)nc1,-3.49
24,Cc1ccc(Cn2c(SCc3cccnc3)nc3c2c(=O)n(C)c(=O)n3C)cc1,-0.713

row,Structure (SMILES),"hERG current change (%, negative = inhibition) at 10uM [%]"
1,CC(C)(C)c1cc(NC(=O)CSc2nnc(NCc3ccccc3)s2)n(-c2ccccc2)n1,-50.1
2,O=C(O)C1=C[C@@H](c2ccc(C(F)(F)F)cc2)C[C@@H](OCc2ccc(CO)cc2)O1,16.7
3,Cc1cccn2c(=O)c3cc(C(N)=S)c(=N)n(CCCN4CCOCC4)c3nc12,-87.6
4,Cc1ccc(NC(=O)C(=O)NCCN2CCN(S(C)(=O)=O)CC2)cc1C,0.0768
5,COc1ccc(CN(C)C(=O)C(Cc2ccccc2)NC(=O)c2ccccc2)c(OC)c1 (stereo not drawn),-13.5
6,Cc1ccc(-c2nnc(N3CCN(C(=O)COc4ccccc4)CC3)c3ccccc23)cc1,-52.1
7,CSc1snnc1-c1ccccc1,25.6
8,COc1ccc(C(=O)c2coc3ccc(O)c(CN(C)C)c23)cc1,-57.9
9,O=C(Nc1ncc(C(F)(F)F)cc1Cl)c1ccc(S(=O)(=O)N2CCOCC2)cc1,-13.4
10,Cc1cccc(C)c1OC(=O)Cc1ccccc1[N+](=O)[O-],-4.62
11,Cc1cc(NC(=O)C(=O)NCCN2CCN(S(C)(=O)=O)CC2)ccc1Br,-21.3
12,Cn1cc(/C=C(\NC(=O)c2ccccc2Cl)C(=O)NCCN2CCOCC2)c2ccccc21,-30
13,C=CCNC(=O)C1CCN(S(=O)(=O)c2ccc(Br)cc2)CC1,-58.7
14,Cc1ccc(CSCC(Nc2ccc(C(=O)O)cc2[N+](=O)[O-])C(=O)O)cc1 (stereo not drawn),6.66
15,CC(C)Cn1cnc2c(c(-c3ccccc3)c(-c3ccccc3)n2Cc2ccco2)c1=N,-73.3
16,COc1cccc(C(C(=O)NC2CCCC2)N(Cc2cccnc2)C(=O)Cc2cccs2)c1 (stereo not drawn),-5.67
17,CCOC(=O)N1CCN(CCC(=O)c2ccc(Cl)cc2)CC1.Cl,-40.9
18,O=C(O)c1ccc(Cl)c2c1C1C=CCC1C(c1ccccn1)N2 (stereo not drawn),7.76
19,CC(CCc1ccccc1)NC(=O)COC(=O)CC1CC2CCC1C2 (stereo not drawn),-6.07
20,C1CCC(C(CC2CCCCN2)C2CCCCC2)CC1.O=C(O)/C=C\C(=O)O (stereo not drawn),-22.6
21,COc1ccc(C(=O)CSc2nnc(-c3ccoc3C)n2CC2CCCO2)cc1 (stereo not drawn),-11.7
22,Cc1ccc(NC(=O)c2cc([N+](=O)[O-])ccc2NCc2cccnc2)cc1,-82.7
23,Cc1nn(C)c(C)c1S(=O)(=O)N(CC(=O)NC1CCCCCC1)c1ccc(C(C)C)cc1,-10.4
24,CC(OC(=O)CC1CC2CCC1C2)C(=O)Nc1ccc(C(N)=O)cc1 (stereo not drawn),-16

row,Structure (SMILES),"hERG current change (%, negative = inhibition) at 10uM [%]"
1,O=C1C(=O)N(CCCN2CCOCC2)C(c2ccc(F)cc2)/C1=C(/O)c1ccccc1 (stereo not drawn),23
2,COc1ccc(/C=C/C(=O)N(c2ccccn2)C2CCCCC2)cc1OC,-6.44
3,Cc1cc(C(=O)NC2CCCc3ccccc32)ccc1[N+](=O)[O-] (stereo not drawn),9.18
4,COc1ccc(C(=O)N2CCN(CCc3ccccc3)CC2)cc1[N+](=O)[O-],-75.6
5,Cl.O=C(CN1CCN(C2CCCCC2)CC1)Nc1ccccc1-c1ccccc1,-70.1
6,O=C(NC(=S)N1CCN(c2ccc([N+](=O)[O-])cc2)CC1)c1ccccc1,0.58
7,O=C(CN1CCN(C(=O)C2CCCO2)CC1)Nc1cc(C(F)(F)F)ccc1Cl (stereo not drawn),-45.8
8,O=C(O)CNC(=S)N(Cc1ccccc1F)C1CCCCC1,0.581
9,Cc1ccc(N2CCN(C(=O)c3cc(-c4ccc(F)cc4)[nH]c3C)CC2C)cc1 (stereo not drawn),-13.3
10,C=CCc1ccc(OCc2ccc(C(=O)OC)o2)c(OC)c1,-12.1
11,CCCCn1c(CNC(C)=O)nc2ccccc21,3.5
12,O=C1CC(Cc2ccc(Cl)cc2)C(=O)N1c1ccccn1 (stereo not drawn),1.83
13,CCC(=NCCCn1ccnc1)c1c(O)n(Cc2ccccc2)c(=O)[nH]c1=O,-68
14,Cc1cccc(NC(=O)CSCC(=O)Nc2ccccc2N2CCCC2)c1,-90
15,Cc1ccc(C)c(NS(=O)(=O)c2ccc(NC(=O)CSc3ccc(Cl)cc3)cc2)c1,17.8
16,CCn1nc(C(=O)Nc2cccc(S(=O)(=O)N3CCCC3)c2)c2ccccc2c1=O,-22.3
17,O=C(CN1C(=O)c2ccccc2S1(=O)=O)N1CCN(Cc2ccc3c(c2)OCO3)CC1,-12.8
18,CCc1nc(N=Nc2c(O)[nH]c3ccccc23)c2c3c(sc2n1)CCC3,13.7
19,CCOc1cc(CNc2ncc(-c3ccc(OC)cc3)n2C)ccc1O.O=C(O)C(=O)O,-48.3
20,COc1ccccc1C(=O)Nc1cc2c(cc1C(=O)O)OCCCO2,-2.13
21,CCNc1nc(CSc2ccccc2)nc2sc(C)c(C)c12,1.64
22,CCOC(=O)CSc1ncc(-c2ccc([N+](=O)[O-])cc2)[nH]1,-61
23,Cc1cccc(NC(=O)CSCC(=O)Nc2cc(S(=O)(=O)N3CCOCC3)ccc2OC(C)C)c1,-87.2
24,O=C(NCCc1cn2ccccc2n1)c1cc(COc2ccc3ncccc3c2)on1,-65.7

row,Structure (SMILES),"hERG current change (%, negative = inhibition) at 10uM [%]"
1,CCNC(=S)N(CCc1ccccc1C)Cc1cc2cc(OC)c(OC)cc2[nH]c1=O,-22.3
2,COc1ccc(NC(=O)CN(c2ccc([N+](=O)[O-])cc2)S(=O)(=O)c2ccccc2)cc1,-10.3
3,Cc1c(N2C(=O)c3ccc(F)cc3C2=O)c(=O)n(-c2ccccc2)n1C,13.6
4,COc1ccc(NC(=O)C(=O)NCC(c2ccco2)N2CCc3ccccc3C2)cc1 (stereo not drawn),-23.5
5,COc1ccc(OCCn2ccnc2)cc1,12.4
6,CCOC(=O)c1[nH]ncc1[C@@H]1C[C@H]2CN(Cc3cccc(Cl)c3)C(=O)[C@]23CCCN13,-27.4
7,Cc1cc(NC(=O)CCN2CCC(C)CC2)ccc1Br.Cl,-57.6
8,Cc1sc2ncnc(N[C@@H](CCC(=O)O)C(=O)O)c2c1C,10.1
9,CN1CCN(c2nnc(-c3ccc(Cl)cc3)c3ccccc23)CC1,-45.7
10,C=CCNc1nc(NCc2ccccc2)c(C#N)c2c1CN(C)CC2,-68.1
11,CC(C)c1[nH]nc2c1C1(CCN(Cc3ccccc3)CC1)C(C#N)=C(N)O2,-25.5
12,NC(=S)Nc1cccc2cnccc12,1.4
13,Cn1c(SCC(=O)Nc2ccc(F)cc2)nnc1C1CC1,4.27
14,COc1ccccc1NC(=O)CN1CCN(CC(=O)Nc2ccccc2Cl)CC1,2.56
15,CCOC(=O)N1CCN(C(=O)CSc2nnc(-c3ccccc3OC)o2)CC1,-12.9
16,O=C(CN1CCN(Cc2ccccc2)CC1)Nc1cccc(Cl)c1,-60.7
17,Clc1cccc(NCc2nnc(SCc3ccccc3)o2)c1,3.21
18,CN(C)c1ccc2c3c(ccc(N(C)C)c13)C(=O)OC2,-59.1
19,Cc1ccc(NC(=O)C2Cc3ccccc3C(=O)O2)cc1 (stereo not drawn),13
20,CN1CCN(C(N)=NC(=O)c2ccccc2)CC1,6.76
21,Cl.O=C(CN1CCN(C(=O)c2cccs2)CC1)NC1CCCCC1,-1.7
22,CCC(C)CCN1C(N(C)C)=NC[C@@H]1Cc1ccccc1 (stereo partly drawn),-22.5
23,CCOc1ccccc1C(=O)NC1CC2CCCC(C1)N2Cc1ccc(C)cc1 (stereo not drawn),-65.2
24,CCOc1ccc(C(=O)NC(=S)Nc2cccnc2)cc1[N+](=O)[O-],-16.1
